# Measurements from article PMC7826789 (International Journal of Molecular Sciences, 2021).
# What was measured:
# Conditions in all cases: Compound Concentration (nM):1000
# [1] = test system: MAST1
# [2] = test system: T1, MEK1
# T1 construct: gene MAP2K1
# [3] = test system: T2, MEK2
# T2 construct: gene MAP2K2
# [4] = test system: T3, MEK3
# T3 construct: gene MAP2K3
# [5] = test system: T4, MEK4
# T4 construct: gene MAP2K4
# [6] = test system: T5, MEK5
# T5 construct: gene MAP2K5
# [7] = test system: T6, MEK6
# T6 construct: gene MAP2K6
# [8] = test system: MELK
# [9] = test system: MERTK
# [10] = test system: MET(M1250T)
# [11] = test system: MET(Y1235D)
# [12] = test system: MET
# [13] = test system: T7, MINK
# T7 construct: gene MINK1
# [14] = test system: T8, MKK7
# T8 construct: gene MAP2K7
# [15] = test system: MKNK1
# [16] = test system: MKNK2
# [17] = test system: T9, MLCK
# T9 construct: gene MYLK3
# [18] = test system: T10, MLK1
# T10 construct: gene MAP3K9
# [19] = test system: T11, MLK2
# T11 construct: gene MAP3K10
# [20] = test system: T12, MLK3
# T12 construct: gene MAP3K11
# 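Note: KINOMEscan scanMAX binding as percent activity remaining versus control; lower means stronger binding.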
Compound,Percent Control [1] [%],Percent Control [2] [%],Percent Control [3] [%],Percent Control [4] [%],Percent Control [5] [%],Percent Control [6] [%],Percent Control [7] [%],Percent Control [8] [%],Percent Control [9] [%],Percent Control [10] [%],Percent Control [11] [%],Percent Control [12] [%],Percent Control [13] [%],Percent Control [14] [%],Percent Control [15] [%],Percent Control [16] [%],Percent Control [17] [%],Percent Control [18] [%],Percent Control [19] [%],Percent Control [20] [%]
Cl.O=C(O[C@H]1CN[C@H](C#Cc2cc3ncnc(Nc4ccc5c(cnn5Cc5ccccc5)c4)c3s2)C1)N1CCOCC1 [GSK200398A],44,69,79,78,97,0.4,71,86,100,86,100,100,98,75,70,47,100,100,100,92
COc1ccc2cc(-c3c(-c4ccncc4)nc(-c4ccc(S(C)(=O)=O)cc4C)n3C)ccc2c1 [SB-633825],68,85,80,70,72,61,100,84,82,76,100,80,43,89,66,73,90,63,79,82
COc1ccc2c(-c3ccnc(Nc4cccc(OC(F)(F)F)c4)n3)cnn2n1 [GW810372X],56,100,100,30,82,72,78,96,100,100,100,100,93,100,73,100,100,100,74,100
CC1=C(C(=O)Nc2ccc3[nH]ncc3c2)C(c2ccc3ccccc3c2)CC(=O)N1 (centres unmarked) [GSK270822A],87,79,74,69,82,70,92,100,100,32,87,47,87,75,75,73,92,68,100,76
COc1cc(C)c(N(C)C(=O)CN(C)C)cc1Nc1nc(Nc2cccc(F)c2C(N)=O)c2cc[nH]c2n1 [GSK2219385],44,100,100,91,94,85,100,100,87,100,99,65,86,97,75,98,78,55,100,100
COc1cccc(-c2c[nH]c3c(N/N=C/c4ccncc4)ncnc23)c1 [GW814408X],100,95,80,77,100,0.1,100,79,94,54,75,64,33,100,57,30,95,61,76,73
COc1cc2ncnc(Nc3ccc4c(cnn4Cc4ccccc4)c3)c2cc1OC.Cl [GW282449A],100,37,50,100,100,0,97,100,83,100,100,100,87,100,100,76,100,100,100,100
C[C@@H](Oc1cc(-n2cnc3ccc(OC4CCN(C)CC4)cc32)sc1C(N)=O)c1ccccc1Cl [GSK579289A],52,94,96,86,98,51,84,70,84,68,98,58,75,78,71,60,72,39,86,100
NS(=O)(=O)c1ccc(N/N=C2\C(=O)Nc3ccc(Cl)cc32)cc1 [GW280670X],100,98,100,100,100,100,99,100,100,100,100,100,25,100,100,100,85,100,98,96
Cl.O=C(Nc1ccc(Oc2ccc3[nH]c(NC(=O)c4ccccc4)nc3c2)cc1)Nc1cc(C(F)(F)F)ccc1F [GW709042A],99,80,98,91,100,51,86,68,8.2,78,59,64,93,100,64,26,100,100,47,73
